Data from PubChem BioAssay (Tox21).
Calls of active or inactive are those of the source. The call rests on the fitted dose curve; in most records, active means well fitted activation curve with a large enough effect in the repeat runs; inconclusive means weak or mixed curves; inactive means flat fitted curve, though single readings scatter.

Assay: A CellTox Green Cytotoxicity Assay to monitor cytotoxicity in HEK293 cells - 0 hour (AID 1224869); further: nearly all actives have a fitted effect of over 50% in size
Details: CellTox Green fluorescence; series mostly up to 76.8 µM
Description: National Center for Advancing Translational Sciences [NCATS]
NIH Chemical Genomics Center [NCGC]
U.S. Environmental Protection Agency [EPA]
National Institutes of Environmental Health Sciences [NIEHS]
National Toxicology Program [NTP]
Cell-based models are critical for drug discovery. Determining the natural cytotoxic effects resulting from test compounds is an essential research activity. A CellTox Green Cytotoxicity Assay to monitor cytotoxicity in real time of continues cell culture during 40 hours of the compound treatment was used to screen Tox21 10K library compounds in Hek293 cells. CellTox Green Cytotoxicity Assay is a nonlytic, homogeneous, biofluorescent method to measure cytotoxicity in cell culture after experimental manipulation. The assay system uses a proprietary asymmetric cyanine dye that is excluded from viable cells but preferentially stains the dead cell's DNA. […] Viable cells produce no appreciable increases in fluorescence. Therefore, the fluorescence signal produced by the binding interaction with dead cell DNA is proportional to cytotoxicity.
The mixture of Hek293 cell suspension and reagents were dispensed at 600cells/6 ul/well in 1536-well tissue culture treated black solid bottom plates using a Multidrop dispenser. After the assay plates were incubated at a 37 C/5% CO2 incubator for 5 hours, 23 nL of compounds dissolved in DMSO, positive and negative controls was transferred to the assay plate by a pintool work station. The plates were incubated at 37 C for 40 hours. The fluorescence intensity were measured at 0h, 8h, 16h, 24h, 32h and 40h time points using ViewLux plate reader during compound treatment.
On the % scale 0 is the no-effect control and ±100 the full control effect.

Row | Structure (SMILES) | outcome | cytotoxicity
1 | C=COC(=O)C(C)(CC)CCC(C)C (stereo not given) | inactive | 
2 | COC(=O)C1=C(C)NC(C)=C(C(=O)OC(C)C)C1c1cccc2nonc12 (stereo not given) | inactive | 
3 | O=C(CO)[C@@H](O)[C@H](O)[C@@H](O)CO | inactive | 
4 | CCN1C=CN(C)C1C (stereo not given) | inactive | 
5 | COc1cc(C)nc(-n2nc(C)cc2OC)n1 | inactive | 
6 | CC(=O)c1ccc2ccccc2c1 | inactive | 
7 | CCCOC(=O)CC | inactive | 
8 | O=C1CCCCCCCCCCCCCCO1 | inactive | 
9 | CCNS(=O)(=O)c1ccc(C)cc1 | inactive | 
10 | CCCCc1ccc2c(n1)[C@@H](c1ccc(OC)cc1C[C@H](C)C(=O)O)[C@H](C(=O)O)[C@H]2c1ccc2c(c1)OCO2 | inactive | 
11 | CCCCCCC1CCC(=O)O1 (stereo not given) | inactive | 
12 | CC1=C(C/C=C(\C)CCC[C@H](C)CCC[C@H](C)CCCC(C)C)C(=O)c2ccccc2C1=O | inactive | 
13 | CC1OC1C1CCC2(C)OC2C1 (stereo not given) | inactive | 
14 | CCOC(=O)OC(C)OC1=C(C(=O)Nc2ccccn2)N(C)S(=O)(=O)c2ccccc21 (stereo not given) | inactive | 
15 | CC(C)=CCC/C(C)=C/C#N | inactive | 
16 | COc1c(N2CCNC(C)C2)c(F)cc2c(=O)c(C(=O)O)cn(C3CC3)c12 (stereo not given) | inactive | 
17 | NC(=O)NC1N=C([O][Al])NC1=O (stereo not given) | inactive | 
18 | O=Cc1cccc(Br)c1 | inactive | 
19 | CC1=CCC(O)(C(C)C)CC1 (stereo not given) | inactive | 
20 | CCCCN1C=CN(C)C1 |  | -3.75% [at 15.8 µM] (inactive)

Row | Structure (SMILES) | outcome | cytotoxicity
21 | CCC(C)(CCCC(C)C)OC(C)=O (stereo not given) | inactive | 
22 | NCCCC[C@H](N[C@@H](CCc1ccccc1)C(=O)O)C(=O)N1CCC[C@H]1C(=O)O | inactive | 
23 | CC/C=C\CCOC(C)OCC (stereo not given) | inactive | 
24 | Cc1ccc(-c2ccccc2C#N)cc1 | inactive | 
25 | CC(C)(C#N)Nc1nc(Cl)nc(NC2CC2)n1 | inactive | 
26 | CC1(C)OC[C@@H](COC(=O)CCc2ccc(OC[C@@H](O)CNCCNC(=O)N3CCOCC3)cc2)O1 | inactive | 
27 | c1ccc(CCc2ccccc2)cc1 | inactive | 
28 | C[C@@H]1C[C@H]2[C@@H]3C[C@H](F)C4=CC(=O)C(Cl)=C[C@]4(C)[C@@]3(F)[C@@H](O)C[C@]2(C)[C@@]1(O)C(=O)CO | inactive | 
29 | CCC(C(=O)NC(=O)NC(C)=O)c1ccccc1 (stereo not given) | inactive | 
30 | CC(C)(N)C#N | inactive | 
31 | CCN[C@@H]1C[C@H](N)[C@@H](OC2OC(CN)=CCC2N)[C@H](O)[C@H]1O[C@H]1OC[C@](C)(O)[C@H](NC)[C@H]1O (stereo not given in full) |  | 3.58% [at 0.29 µM] (inactive)
32 | Nc1ccn([C@@H]2O[C@H](CO)[C@@H](O)C2(F)F)c(=O)n1 | inactive | 
33 | CC[N+](CC)(CC)CCOc1cccc(OCC[N+](CC)(CC)CC)c1OCC[N+](CC)(CC)CC | inactive | 
34 | CC(C)C(=O)OC(=O)C(C)C | inactive | 
35 | CCCO[Si](OCCC)(OCCC)OCCC | inactive | 
36 | CC(=O)NC(=O)c1ccccc1O | inactive | 
37 | CC(C)NNC(=O)c1ccncc1 | inactive | 
38 | CCCc1nn(C)c2c(=O)[nH]c(-c3cc(S(=O)(=O)N4CCN(C)CC4)ccc3OCC)nc12 | inactive | 
39 | CCCCN(CCC(=O)OCC)C(C)=O | inactive | 
40 | CC(C)CC(C)(N)C#N (stereo not given) | inactive | 
